In PubChem BioAssay AID2732 (Emory University Molecular Libraries Screening Center, 2010):
Hit rate of the full screen: of about 220,000 compounds, about 8,200 (3.7%) were called active. The sample as a whole holds a higher share of actives than the screen did. Unmarked numbers belong to inactive results.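 How the source made its calls: active means compounds that reduced the stress-induced luciferase reporter signal by more than about 70% of percent inhibition (limit read from the data); inactive means the rest.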

Assay: inhibitors of CHOP promoter induction, primary screen, cell-based, unfolded protein response, luciferase reporter (AID 2732);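 further: 0% = tunicamycin plus vehicle and 100% = wells without tunicamycin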
Settings: CHO-K1 CHOP-promoter luciferase, tunicamycin-induced, 15-18 h; at 10 µM; active compounds read high

Structure (SMILES) | inhibition
O=C(CC(NC(=O)c1ccccc1)c1ccccc1)Nc1ccc(F)c(F)c1 (stereo not given) | 105% (active)
O=C(NNS(=O)(=O)Cc1ccccc1)c1ccc([N+](=O)[O-])cc1 | 0.23%
Cc1ccc(NNC(=O)c2c(F)cccc2Cl)cc1Cl | 4.19%
O=C(COc1cc(Cl)c(Cl)cc1Cl)NC(=O)NC1CCCC1 | 91% (active)
N#CC1=C(N)Oc2c(ccc3cccnc23)C1c1ccncc1 (stereo not given) | -1.42%
Cc1cccc(C)c1Nc1c(-c2ccccc2O)nc2ncccn12 | 6.71%
COc1ccc(/C=C/C(=O)Nc2cccnc2)cc1OC | 2.86%
Cc1ccc(-n2[nH]c(C)c(/C=N/NC(=O)c3cccc([N+](=O)[O-])c3)c2=O)cc1C | 85.8% (active)
COc1cc(C(=O)OC(C)C(=O)NCC2CCCCC2)cc(NC(=O)c2ccco2)c1OC (stereo not given) | 101% (active)
C=CCn1c(SCc2nnc(-c3ccccc3)o2)nnc1C(O)c1ccccc1 (stereo not given) | 14%
O=C(NN1C(=O)C2C(C1=O)C1C=CC2C12CC2)c1ccccc1Cl (stereo not given) | 3.92%
NNC(=O)c1cccc(COCC(F)(F)C(F)F)c1 | -3.75%
O=C1OC(/C=C/c2ccccc2)=NC/1=C/c1ccco1 | 0.75%
CCOC(=O)c1nnn(-c2nonc2OC)c1-c1ccccc1 | 24.9%
COc1ccc(Nc2cc(Cl)ccc2C(=O)O)cn1 | 9.7%
O=C1CCC(=O)N(O)CCCCCNC(=O)CCC(=O)N(O)CCCCCNC(=O)CCC(=O)N(O)CCCCCN1 | 3.7%
COc1ccc(/C=C/C(=O)Nc2ccc(C)cc2)cc1S(=O)(=O)N1CCOCC1 | -1.01%
CCCCN1Cc2c(nc3cc(-c4ccccc4)[nH]n3c2=O)C1=O | -7.2%
Nc1c(Cl)cc(S(N)(=O)=O)cc1S(N)(=O)=O | 4.35%
CC(C)(C)NC(=O)NCc1ccco1 | 6.03%
CCOC(=O)N1CCN(Cc2nc(N)nc(Nc3ccc(C)cc3)n2)CC1 | 30.1%
CCO[C@@H]1OC(C(=O)NC2CC2)=C[C@H](C)[C@H]1CCCO | 0.64%
CCOC(=O)c1cc(Sc2ccccc2N)cc(C(=O)OCC)n1 | 15.6%
COc1ccccc1C(c1nnnn1C(C)(C)C)N1CCN(Cc2ccccc2)CC1 (stereo not given) | -9.46%
O=C(N/N=C/c1ccccn1)c1ccc(S(=O)(=O)N2CCCCCC2)cc1 | -0.54%

Structure (SMILES) | inhibition
CNC(=O)C(NC(=O)c1ccccc1)=C(C)C | 1.37%
Cc1cccc(OCC(=O)NC(=S)Nc2ccccc2N2CCOCC2)c1 | 47.7%
CCCc1c(C(=O)Nc2ccc(F)cc2)cnn1-c1ccccc1 | 14.9%
Cn1ccc(NC(=O)Nc2ccc(Cl)cc2)n1 | -23.2%
CC(C)n1c(=S)[nH]c2cc(C(F)(F)F)ccc21 | 22.9%
COc1cccc(/C=N/NC(=O)c2cccc([N+](=O)[O-])c2)c1OS(=O)(=O)c1ccc(C)cc1 | 0.84%
O=C(Cn1cnc2c(nnn2Cc2ccc(F)cc2)c1=O)NCc1ccc2c(c1)OCO2 | 37.3%
Cn1c(SCC(=O)c2ccc(F)cc2)nnc1-c1ccccn1 | 6.32%
Cc1ccc(C2(C(F)(F)F)N=C3Sc4cc(C)cc(C)c4N3C(=O)N2)cc1 (stereo not given) | 76.7% (active)
COc1cccc(Nc2nnc(SCC(=O)N3CC(=O)Nc4ccccc43)s2)c1 | -4.27%
Oc1ccc(-c2nnc(Nc3ccccc3)c3ccccc23)cc1 | 34.9%
O=C(Cc1cccc2ccccc12)NCCC1=CCCCC1 | 40.1%
CCN1CCN(Cc2nc3c(c(=O)n(C)c(=O)n3C)n2CC(=O)c2ccccc2)CC1 | 6.1%
COc1ccc(S(=O)(=O)Nc2ccc(O)c(Sc3nc4ccccc4s3)c2)cc1 | 13.3%
COc1ccc(-c2nn(-c3ccccc3)cc2/C=C\C(=O)Nc2ccc(C(=O)O)cc2)cc1 | 40.4%
Cn1c(=N)n(CC(O)c2ccccc2)c2ccccc21 (stereo not given) | 14.2%
CCCCOc1ccc(CON(C(C)=O)C(C)=O)cc1Cl | 10.1%
CC(C)C(=O)Nc1ccc2oc(=O)ccc2c1 | 8.38%
CNc1ccc([N+](=O)[O-])cc1C(=O)O | -14.2%
Fc1ccccc1C(c1nnnn1Cc1ccc2c(c1)OCO2)N1CCN(Cc2ccccc2)CC1 (stereo not given) | 97.9% (active)
O=C(OCC(=O)c1cccs1)C1=COCCO1 | 17.6%
Cc1ccc(-n2ncc3c2ncn2nc(-c4ccco4)nc32)c(C)c1 | 105% (active)
O=[N+]([O-])c1ccc2c(c1)C(O)n1nc(-c3ccccc3)nc1S2 (stereo not given) | 37.2%
O=[N+]([O-])c1ccccc1NCc1ccccc1Cl | 34.1%
CCCCCn1c(SCCC(C)C)nc2c1c(=O)[nH]c(=O)n2C | 97.9% (active)

Structure (SMILES) | inhibition
Cn1c(CSCC(=O)Nc2ccccc2)nnc1SCc1ccccc1 | -6.7%
COc1ccc(C(=O)N/N=C(\C)CC(=O)Nc2ccc(Cl)cn2)cc1 | 4.2%
CC(=O)N1CCN(C(=O)Nc2cccc(C(F)(F)F)c2)CC1 | 26.5%
CC1(C)CC(=O)C(N=Nc2c(F)cccc2F)=C(O)C1 | 7.79%
CSCCC(NS(=O)(=O)c1ccc2c(c1)oc(=O)n2C)C(=O)NCc1ccccc1 (stereo not given) | 18.5%
O=C(CSc1nnc(Nc2ccccc2)s1)Nc1cccnc1Cl | -4.1%
Oc1c(Br)cccc1/C=N/Nc1c(F)c(F)c(F)c(F)c1F | 89.8% (active)
Nc1nc(Nc2ccccc2)nc(NCCO)c1[N+](=O)[O-] | -4.79%
CC1(C)C2CCC1(C)C(OC(=O)CCn1ccnc1)C2 (stereo not given) | 4.53%
O=C(Nc1ccccc1)OCc1cn(-c2ccc(Cl)cc2)nn1 | -8.26%
O=C(Nc1ncc2c(n1)CC(c1ccco1)CC2=O)c1ccc(Cl)cc1 (stereo not given) | 33.8%
O=C(Nc1ccccc1N1CCCCC1)c1ccc2nccnc2c1 | 79% (active)
COCCn1c(SCC(=O)c2[nH]c(C)c(C(C)=O)c2C)nc2ccccc2c1=O | -9.67%
CCOC(=O)c1ccccc1NS(=O)(=O)c1ccc(OC)cc1 | 9.25%
Cc1ccc2nc(-c3ccc(SCC(=O)Nc4cc(C)on4)nc3)[nH]c2c1 | 91.1% (active)
COc1ccc(/C=C2\SC(=N)N(c3ccc(F)cc3)C2=O)cc1 | 38.3%
COc1ccc(C(=O)c2oc3ccc(Br)cc3c2NC(C)=O)cc1 | 10%
Cc1ccc(-c2ccnc3nc(Sc4ncc(C(F)(F)F)cc4Cl)nn23)cc1 | 81.4% (active)
CCC(C)NC(=O)C1c2ccccc2Oc2ccccc21 (stereo not given) | -5.78%
CCOC(=O)c1c(NC(=O)CNC2CCCc3ccccc32)sc(C(N)=O)c1C (stereo not given) | 95.9% (active)
O=C(NCc1cccnc1)C(=O)Nc1nc(-c2ccccc2)cs1 | 16.9%
O=C(CC(c1ccccc1)c1cc(Cl)ccc1O)NCCN1CCOCC1 (stereo not given) | -2.25%
CCOC(=O)c1c(NC(=S)NC(=O)c2ccco2)sc2c1CCCC2 | 85% (active)
Cc1ccc(C(=O)OC2CCCN(C)C2)cc1 (stereo not given) | 7.84%
COc1cccc(CNC(=O)Cc2csc(Nc3nc(=S)[nH]c4ccccc34)n2)c1 | 49.7%

Structure (SMILES) | inhibition
COc1ccc(N2CCC(CNC(=S)Nc3c(C)cccc3C)C2)cc1 (stereo not given) | 18.6%
CC(C)(C)C1CCC(OC(=O)CCC(=O)Nc2ccccc2)CC1 (stereo not given) | 71.5% (active)
C#CCO[C@@H]1C[C@H](n2cnc3c(=O)[nH]c(NC(=O)C(C)C)nc32)O[C@@H]1CO | -12.9%
CC(=O)Nc1nc2ccccc2n1Cc1ccc(C)cc1 | -14.1%
Cc1c(C(=O)N/N=C/c2ccccc2)[nH]c2c([N+](=O)[O-])cccc12 | 20%
O=C(NNC(=O)c1cnccc1C(F)(F)F)c1ccc(Cl)cc1 | -0.67%
CCN(CC)S(=O)(=O)c1ccc(Cl)c(NC(=O)c2ccncc2)c1 | 4.4%
CC(C)(C)c1cc(P(=O)(c2ccccc2)c2ccccc2)ccc1O | 9.08%
CCNc1nc(NCC)nc(N/N=C/c2ccc(O)c(OC)c2)n1 | -5.61%
COc1ccc(F)cc1S(=O)(=O)N1CCCCC1 | 10.6%
COc1ccc(-n2c(=S)[nH]c3sc4c(c3c2=O)CCc2ccccc2-4)cc1 | -20.5%
CCn1c(=O)c(=O)n(CC)c2cc(S(=O)(=O)N3CCc4ccccc43)ccc21 | 35%
O=S(=O)(Nc1ccc(OC(F)(F)F)cc1)c1cccc2nonc12 | -2.82%
Cc1ccc(-c2noc(CCC(N)=O)n2)cc1 | 10.7%
CC(C)(C)C(=O)Nc1c(Br)c(C2CC2)nn1-c1ccccc1 | 0.02%
Cc1nnc(NC(=O)CCCOc2ccccc2)s1 | 26.2%
Clc1ccc2nc(-c3ccccc3)nc(C(Cl)Cl)c2c1 | 75.6% (active)
Cc1cc(C(=O)OCC(=O)Nc2nccs2)c2ccccc2n1 | 23.3%
CC1CCN(C(=O)c2ccc(CSc3ccc(Cl)cc3)cc2)CC1 | 80.3% (active)
COc1ccc(N(Cc2ccccc2)S(=O)(=O)c2cccc(C(=O)O)c2)cc1 | 3.03%
COc1cccc(C2c3[nH]c4ccccc4c3CCN2Cc2cccc(C)n2)c1 (stereo not given) | 8.45%
Cc1ccc(C(=O)c2c(NC(=O)c3ccccc3)sc(C)c2C)cc1 | 53.1%
C=CCn1c(-c2ccc(Cl)cc2)ccc(C#N)c1=O | 82.2% (active)
CN(C)C(=O)c1nc2ccc(Cl)cn2c1CNCc1cccc(OC(F)(F)F)c1 | -1.69%
NC(=O)c1ccc(CN2CCC(Cc3ccccc3)CC2)cc1 | -9.98%
